# Screens from PubChem BioAssay.
# Most compounds without a hit are left out; they make up all but 1.4% or so of the library.
# RXFP1 ag = RXFP1 (human) receptor agonism; Potency, µM (top dose mostly 57.5 µM), most hits filed as activators; hit rate 0.3% among 370,000; HEK293T-RXFP1 cAMP TR-FRET, 30 min; response scale: percent of porcine relaxin response, buffer zero; Q9HBX9; note: nearly all actives have a fitted effect of over 60% in size
#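 HEK293T cells stably expressing RXFP1 were pretreated with the PDE4 inhibitor Ro 20174, exposed to compounds for 30 min at 37C, lysed, and cAMP was read by TR-FRET. Data normalized to buffer (basal) and 29 nM porcine relaxin (100%).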
# KCNH2 3.1 inh = KCNH2 3.1 (human) potassium channel inhibition | hit rate 0.95% among 340,000 | AID 720553 | activity change, % (tested at about 1.8 µM) | U2OS KCNH2 3.1, thallium flux FluxOr; hits give low values;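 active = maximum activity change below -70%; inconclusive = maximum activity change from -70% to -50%; inactive = maximum activity change above -50%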;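 note: thallium influx rate constant from kinetic fluorescence after stimulation buffer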
#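 U2OS cells transduced with KCNH2 3.1 mutant virus (1.77 x 10^8 /mL, 4 h), plated overnight at 37 C, loaded 45 min with FluxOr dye plus Red40 quencher. Thallium flux rate constant from kinetic reads after stimulation buffer, normalised to controls.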
# RXFP1 antag = RXFP1 (human) relaxin receptor antagonism | Q9HBX9 | HEK293-RXFP1, relaxin-stimulated cAMP HTRF, 30 min; hits give low values | activity change, negative = inhibition, % at 57.5 µM | hit rate 0.59% among 350,000 | AID 1259400;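 active = activity change of -60% or lower, but not beyond a set lower limit; inconclusive = change between -60% and -40%, or beyond the set limit; inactive = change above -40%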
# PTHR1 agonist = activates the human parathyroid hormone receptor PTHR1; Q03431; HEK293 GP2 PTHR1 cells, GloSensor cAMP luminescence, 1 h; Potency, µM (series often up to 115 µM), usual class: activators; hit rate 0.075% among 410,000; AID 743266; note: nearly all actives have a fitted effect of over 55% in size
#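 HEK-293-derived GP2 cells expressing PTHR1 and a GloSensor cAMP reporter, 3,000/well, plated overnight, given luciferin plus IBMX (each 0.5 mM as added) for 1 h at 37 °C, then compound for 1 h at 37 °C. Luminescence was read after 15 min at room temperature.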
# GRP78 ERSR act = ER stress response induction in glioma. U87-MG GRP78 promoter luciferase reporter, 16 h. Potency, µM, most hits filed as activators. hit rate 0.02% among 420,000. AID 602332; note: series mostly up to about 76 µM; nearly all actives have a fitted effect of over 35% in size
#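 Stably transfected U87-MG glioma cells carrying a GRP78-based luciferase sensor; 16 h compound incubation. Luminescence end-point read 10 min after Bright-Glo addition at room temperature.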
# hERG WT inh = inhibitors of human wildtype KCNH2 potassium channel; Q12809; U2OS, BacMam KCNH2, thallium flux FluxOr; hits give low values; activity change, % at 1.84 µM; hit rate 0.37% among 340,000;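 active = maximum activity change below -70%; inconclusive = maximum activity change between -70% and -50%; inactive = maximum activity change above -50%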
# Target sequence (Q12809 whole entry, looked up): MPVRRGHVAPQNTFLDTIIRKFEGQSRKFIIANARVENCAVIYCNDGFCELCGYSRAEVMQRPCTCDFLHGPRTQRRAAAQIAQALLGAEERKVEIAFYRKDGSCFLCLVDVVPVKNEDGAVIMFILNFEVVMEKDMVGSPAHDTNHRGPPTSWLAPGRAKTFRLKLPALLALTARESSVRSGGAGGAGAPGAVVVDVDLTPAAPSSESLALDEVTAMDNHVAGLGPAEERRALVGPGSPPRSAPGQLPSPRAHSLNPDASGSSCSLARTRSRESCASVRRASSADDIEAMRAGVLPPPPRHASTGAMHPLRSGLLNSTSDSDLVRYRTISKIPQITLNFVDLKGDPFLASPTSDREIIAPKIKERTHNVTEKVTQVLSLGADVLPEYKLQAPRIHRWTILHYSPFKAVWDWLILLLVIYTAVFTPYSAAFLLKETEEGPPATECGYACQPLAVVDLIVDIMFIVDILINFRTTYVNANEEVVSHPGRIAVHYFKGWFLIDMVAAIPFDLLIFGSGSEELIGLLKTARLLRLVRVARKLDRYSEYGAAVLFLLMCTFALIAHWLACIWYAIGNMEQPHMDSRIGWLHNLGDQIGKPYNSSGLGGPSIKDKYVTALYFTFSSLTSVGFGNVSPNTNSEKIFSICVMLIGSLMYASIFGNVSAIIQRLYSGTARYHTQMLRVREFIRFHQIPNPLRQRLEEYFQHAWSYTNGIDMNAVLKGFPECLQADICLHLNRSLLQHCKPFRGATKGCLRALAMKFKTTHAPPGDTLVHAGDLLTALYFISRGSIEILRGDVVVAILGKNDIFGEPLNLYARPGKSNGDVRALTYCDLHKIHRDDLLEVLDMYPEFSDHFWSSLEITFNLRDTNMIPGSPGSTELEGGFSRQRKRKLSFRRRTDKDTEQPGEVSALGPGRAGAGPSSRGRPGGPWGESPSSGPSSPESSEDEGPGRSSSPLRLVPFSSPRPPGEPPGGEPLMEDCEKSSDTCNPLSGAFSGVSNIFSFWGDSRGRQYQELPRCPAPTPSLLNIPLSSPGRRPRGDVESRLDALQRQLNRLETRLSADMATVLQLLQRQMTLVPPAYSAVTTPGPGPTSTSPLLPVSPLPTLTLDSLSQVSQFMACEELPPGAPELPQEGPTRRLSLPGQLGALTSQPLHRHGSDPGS
#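 U2OS cells transduced with wild-type KCNH2 virus are loaded with FluxOr dye for 45 min, and thallium flux is measured in kinetic reads before and after stimulation buffer. Rate constants are normalized to DMSO controls.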
# Numbers stand for hits; 0 = inactive; ? = inconclusive; - = not tested or not shown. Unless noted, calls come from the whole dose curve; as a rule, active = well fitted curve in the direction sought with a large enough effect; inconclusive = small, poorly fitted or top-dose-only effect, or another doubt; inactive = no such curve, though single readings can be large; an effect the other way counts as inactive or inconclusive.
SMILES,RXFP1 ag,KCNH2 3.1 inh,RXFP1 antag,PTHR1 agonist,GRP78 ERSR act,hERG WT inh
O=c1c2cc(NC(=S)NCCCN3CCC(Cc4ccccc4)CC3)ccc2nc2n1CCCCC2,0,-72,0,0,0,0
CC(=O)c1ccc(NC(=O)C(C)N2CCN(C/C=C/c3ccccc3)CC2)cc1 (stereo unspecified),0,?,0,0,0,0
CCOC(=O)c1csc(NC(=O)c2ccc(N3C(=O)CCC3=O)cc2)n1,0,0,0,0,0,0
COc1ccccc1Nc1nc(N)nc(CN2CCC(Cc3ccccc3)CC2)n1,0,-104,0,0,0,-155
O=C1Nc2ccccc2N(C(=O)c2c(F)cccc2F)C1c1nc2ccccc2[nH]1 (stereo unspecified),-,-,-,0,-,-
O=C(Nc1ncccn1)c1ccc(Cl)c([N+](=O)[O-])c1,0,0,0,50µM,0,0
O=C(COC(=O)Cc1n[nH]c(=O)c2ccccc12)Nc1ccc(Cl)cn1,0,0,0,0,0,0
CC12CCC(=O)N1C(C(=O)N1CCN(S(=O)(=O)c3ccc(Br)cc3Cl)CC1)CS2 (stereo unspecified),0,0,-66,0,0,0
Cc1cc(C(=O)N2CCCC(C(=O)c3ccc(Oc4ccccc4)cc3)C2)n[nH]1 (stereo unspecified),0,0,-85,0,0,0
Cc1ccc2nc(N(CCCN(C)C)C(=O)c3ccc(S(=O)(=O)N4CCc5ccccc5C4)cc3)sc2c1,0,0,-65,0,0,0
Cc1ccc(C)c(NC(=O)C2CCCN2/C=C/C(=O)C(F)(F)F)c1 (stereo unspecified),0,-119,0,0,0,0
Cc1ccc(-c2cc(C(=O)N3CCc4ccccc4C3)[nH]n2)cc1C,0,0,0,0,0,0
Cc1ccc(SCC(c2ccccc2)N2CCN(CCc3ccccc3)CCC2=O)cc1 (stereo unspecified),-,-,-,-,0,-
Cc1cc(C)nc(SCNC(=O)c2ccc(Cl)cc2)n1,0,-101.4,0,0,0,0
COc1cc(CNCc2ccccc2)c(Br)cc1OC1CCCC1,0,0,-61,0,0,0
O=C(NC1CC(=O)N(c2cccc(F)c2)C1)c1ccc2c(c1)OCO2 (stereo unspecified),0,-,0,0,0,-
CC(Nc1ccc(Cl)cc1)c1cc(Cl)ccc1O (stereo unspecified),0,0,0,0,0,0
O=c1c(Cc2c(F)cccc2Cl)c(O)ccn1CCc1ccccn1,0,-92,0,0,0,0
CCN(CCNCC(O)COCc1ccc(Cl)cc1)c1cccc(C)c1 (stereo unspecified),0,?,-70,0,0,0
O=C(NCCN1CCN(Cc2ccc([N+](=O)[O-])cc2)CC1)C(=O)Nc1ccccc1,0,-81.8,0,0,0,?
O=C(CCCn1c(=S)[nH]c2cc3c(cc2c1=O)OCO3)N1CCN(c2ccccc2F)CC1,0,0,?,0,0,0
CCN(CC)S(=O)(=O)c1ccc2c(c1)nc(CCC(=O)OCC(=O)Nc1cc(Cl)cc(Cl)c1)n2C,0,-83.3,0,0,0,0
COCCn1c(SCC(=O)N2CCCC2)nnc1C(C)C,0,0,0,0,0,0
O=C(NCCc1ccccc1)c1ccc(CS(=O)(=O)Cc2ccccc2Cl)o1,0,-,0,0,0,-
CC(C)Oc1ccc(S(=O)(=O)N2CCCCC2)cc1NC(=O)C1=NN(c2ccccc2)C(=O)CC1,-,0,0,0,0,0
SMILES,RXFP1 ag,KCNH2 3.1 inh,RXFP1 antag,PTHR1 agonist,GRP78 ERSR act,hERG WT inh
CN1CCN(S(=O)(=O)c2ccc(C(F)(F)F)cc2)C(c2ccccc2)C1 (stereo unspecified),0,0,0,0,0,0
CN(C)c1ccc(Cc2cc3c(O)ccc(O)c3cc(Cc3ccc(N(C)C)cc3)c2=O)cc1,-,0,-107.3,0,?,0
O=C(NCCc1ccccc1Cl)c1ccc(Cn2c(=O)c3cccn3c3cccnc32)cc1,22.4µM,-,0,0,0,-
O=C1S/C(=C\C=C\c2ccco2)C(=O)N1c1ccccc1,0,0,?,0,0,0
CCOC(=O)N1CCC(N2Cc3cccc(C(=O)NCc4ccc5c(c4)OCO5)c3C2=O)CC1,0,0,0,0,0,0
COCC(=O)Oc1c(S(=O)(=O)c2ccc(C)cc2)c(C)nn1C(C)(C)C,0,0,0,0,0,0
CCN(CC)c1ccc(N=Nc2nn(C)c(C)c2[N+](=O)[O-])cc1,0,0,0,0,0,-125
C/C(=N\Nc1ccccn1)c1ccc(C(C)C)cc1,0,0,0,0,0,0
Cn1c2ccccc2c2cc(/C=N/NC(=O)c3cc(O)cc(O)c3)ccc21,0,0,0,0,0,0
C/C(=N/NC(N)=S)c1cc2ccc(O)cc2oc1=O,0,0,0,0,0,-
COc1ccc(C[C@@H]2CN3C(=NC[C@@H]3C)N2C[C@H](C)NC(=O)CCC2CCCCC2)cc1,0,-84.3,-,0,0,-129.5
CCOc1ccc(N=C(C)C2=C(O)c3ccccc3C2=O)cc1,0,0,-63,0,0,0
C/C(=N\NC(=O)CN1CCN(Cc2ccccc2)CC1)c1ccncc1,0,0,0,0,0,0
Cc1ccc(OCCn2cc(/C=N/NC(=O)c3ccncc3)c3ccccc32)cc1,0,0,0,0,0,-187
Clc1cccc(CNCCCSc2ncccn2)c1Cl,0,-94.2,0,0,0,0
COc1cccc(NC(=O)N2CCCC(C(=O)NCc3ccc(F)cc3)C2)c1 (stereo unspecified),0,0,0,0,0,0
CSc1ccc(CN(C)CC(=O)Nc2ccc(C)cc2Br)cc1,0,-153,0,0,0,-148
CC1CCN(S(=O)(=O)c2ccc3c(c2)c(=O)c(C(=O)N2CCCCC2)cn3C)CC1,0,0,0,0,0,0
Cc1nc2c(C(=O)NCCC(C)C)c[nH]n2c(=O)c1Cc1ccccc1F,0,0,-100.6,0,0,0
COc1ccc(NC(=O)N2CCN(CCC#N)CC2)cc1,0,0,0,0,0,0
CCOC(=O)C1CCN(C(=O)c2cc3c(ccc4ccccc43)o2)CC1,0,0,0,0,0,0
O=Cc1cc([N+](=O)[O-])ccc1N1CCN(Cc2ccc3c(c2)OCO3)CC1,0,-86,0,0,0,?
Cn1c(CCN2CCCCC2)nc2cc(NC(=O)COc3ccccc3)ccc21,0,-86,0,0,0,0
O=C(N/N=C/C=C/c1ccccc1)C(O)c1ccccc1 (stereo unspecified),-,0,0,0,0,0
CC1(c2ccc3ccccc3c2)CCC(=O)O1 (stereo unspecified),-,0,0,0,0,-105
